Bioassay records as filed in PubChem BioAssay.
LRH-1 inv ag – inverse agonists of human LRH-1 (NR5A2) | HEK293T StAR-luciferase reporter, LRH-1 transfected, 24 h | inhibition, % at 3.6 µM | hit rate 0.13% among 360,000 | AID 602396;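 active = inhibition above the mean inhibition of all tested compounds plus 3 SD, cut at about 73% in these data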
NCOA3 inh – inhibitors of human steroid receptor coactivator 3 (SRC3); HEK293 GAL4-SRC3 luciferase reporter, luminescence; inhibition, % at 3.6 µM; hit rate 0.17% among 360,000; AID 588352;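 active = inhibition above a per-campaign cutoff, the mean of all compounds plus 3 SD, cut at about 60% in these data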;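 note: higher means less SRC3-driven luciferase light from the GAL4 reporter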
NR2F2 inh – blocks human COUP-TFII nuclear receptor; P24468; HEK293T NGFI-A luciferase reporter, luminescence; inhibition, % at 8.6 µM; hit rate 0.7% among 370,000;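 active = inhibition above a per-plate cutoff, mean inhibition of test wells between control levels plus 3 SD, cut at about 38% in these data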;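 note: cells cotransfected with COUP-TFII expression vector driving the NGFI-A reporter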
SRC2 inh – inhibits human steroid receptor coactivator 2. HEK293 GAL4-SRC2 luciferase reporter, luminescence. inhibition, % at 9 µM. hit rate 0.17% among 370,000. AID 651957;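 active = inhibition above the mean inhibition of all tested compounds plus 3 SD, set per campaign, cut at about 52% in these data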
SRC1 inh – human NCOA1 inhibition; HEK293 GAL4-SRC1 luciferase reporter, luminescence; AID 588354; hit rate 0.12% among 360,000; inhibition, % at 3.6 µM;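 active = inhibition above the campaign mean plus 3 SD, with each screening campaign given its own cutoff, cut at about 60% in these data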
VP16 Luc counter – VP16 inhibition counter-screen for COUP-TFII | shares compounds with NR2F2 inh | HEK293 Gal4-VP16 luciferase reporter, luminescence | inhibition, % at 8.5 µM | hit rate 25% among 2,500; in the data active = inhibition above about 13%
COUP-TFII conf – COUP-TFII (NR2F2) inhibition, confirmation assay | shares compounds with NR2F2 inh | HEK293 NGFI-A luciferase reporter, luminescence | inhibition, % at 8.5 µM | hit rate 45% among 2,500 | AID 687008;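 active = mean inhibition over three repeats above a set limit taken from the earlier primary screen, cut at about 38% in these data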
A number is an active result; . = inactive; / = no result shown. Only some compounds are listed: those with a hit (about 0.81% of all), similar ones and a draw of the others.

SMILES | LRH-1 inv ag | NCOA3 inh | NR2F2 inh | SRC2 inh | SRC1 inh | VP16 Luc counter | COUP-TFII conf
O=c1c2ccccc2nc(/C=C/c2cccnc2)n1CCc1ccccc1 | . | . | 44 | . | . | . | .
O=C(COC(=O)c1ccc[nH]c1=O)Nc1ccc(N2CCCCC2)cc1 | . | . | 86 | 87 | . | 77 | 71
COc1cccc(/C=C2\SC(=S)N(CCC(=O)N3CCCCC3CCO)C2=O)c1 (centres undefined) | . | . | . | . | . | / | /
CCCc1cc(C(=O)N2CCN(c3ccccc3C)CC2)cs1 | . | . | . | . | . | / | /
CNC(=O)c1ccc(NC(=O)c2cc(S(=O)(=O)N(C)C)ccc2N2CCCC2)cc1 | . | . | . | . | . | / | /
CCc1ccc(-c2nc(CN3CCC(C(=O)N4CCN(c5ccccn5)CC4)CC3)c(C)o2)cc1 | . | . | . | . | . | / | /
CCN1C/C(=C/c2ccc(N3CCOCC3)cc2)C(=O)/C(=C/c2ccc(N3CCOCC3)cc2)C1 | . | . | 37 | . | . | 24 | 39
Cc1ccc(OCCCCn2cnc3ccccc32)cc1 | . | . | . | . | . | / | /
CCOC(=O)Oc1c(OC)cc(C(=O)O[C@@H]2C[C@@H]3CN4CCc5c([nH]c6cc(OC)ccc56)[C@H]4C[C@@H]3[C@H](C(=O)OC)[C@H]2OC)cc1OC | . | . | 49.5 | . | . | . | 42.7
O=C(CSc1nnc(Cn2nnc3ccccc32)o1)Nc1cccc(Cl)c1 | . | . | . | . | . | / | /
CN(C)c1ccc(/C=C2\CCC/C(=C\c3ccccc3)C2=O)cc1 | . | . | . | . | . | / | /
Cc1ccc(S(=O)(=O)N(C)C)cc1NC(=O)COC(=O)CN1C(=O)c2ccccc2C1=O | . | . | . | . | . | / | /
NC1=C(Cl)C(=O)c2ccc(S(N)(=O)=O)cc2C1=O | 95 | 90 | 85 | 80 | 90 | 92 | 97
Cc1cc(C(=O)Nc2ccc(Cl)cc2)c(C)n1-c1ccccc1 | 82.8 | 86.2 | 86.0 | 75.6 | 85.0 | 80.8 | 98.9
